Data on one molecule can be found in ChEMBL document CHEMBL1961873, “Compounds: GSK PKIS; Assays: Nanosyn kinase panel” (2012).

The target in assay [1] is Sphingosine kinase 1 (Homo sapiens) (UniProt Q9NYA1). The conditions noted are these: at 1 µM.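 Also: mean SPHK1 inhibition value reported from the GSK PKIS kinase panel screen.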
The target in assay [2] is T1, Sphingosine kinase 2 (Homo sapiens) (UniProt Q9NRA0).
T1 sequence (whole entry): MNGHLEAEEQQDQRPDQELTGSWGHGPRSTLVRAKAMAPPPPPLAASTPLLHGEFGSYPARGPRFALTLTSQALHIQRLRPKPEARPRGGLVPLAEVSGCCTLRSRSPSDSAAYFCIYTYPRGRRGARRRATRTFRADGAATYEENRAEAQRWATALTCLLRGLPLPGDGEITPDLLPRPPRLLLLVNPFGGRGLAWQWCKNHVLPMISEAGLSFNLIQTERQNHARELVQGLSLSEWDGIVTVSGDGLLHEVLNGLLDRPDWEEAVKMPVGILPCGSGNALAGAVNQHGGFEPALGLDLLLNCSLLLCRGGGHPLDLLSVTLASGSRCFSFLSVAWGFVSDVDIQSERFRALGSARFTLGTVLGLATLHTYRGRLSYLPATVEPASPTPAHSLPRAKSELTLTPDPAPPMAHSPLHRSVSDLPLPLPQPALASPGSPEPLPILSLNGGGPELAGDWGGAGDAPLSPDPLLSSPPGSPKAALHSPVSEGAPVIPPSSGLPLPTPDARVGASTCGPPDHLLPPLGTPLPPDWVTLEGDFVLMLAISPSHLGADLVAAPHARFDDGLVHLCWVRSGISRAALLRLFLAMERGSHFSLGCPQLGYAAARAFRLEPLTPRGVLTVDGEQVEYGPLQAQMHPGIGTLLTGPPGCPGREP
As to conditions: at 0.1 µM.

Assay [3] deals with T1, Sphingosine kinase 2 (Homo sapiens). As to conditions: at 1 µM.
For assay [4], the target named is Casein kinase II subunit alpha (Homo sapiens) (UniProt P68400). The conditions noted are these: at 0.1 µM.
Assay [5] shares this target. As to conditions: at 1 µM.
In assay [6] the target is T2, Inhibitor of nuclear factor kappa-B kinase subunit alpha (Homo sapiens) (UniProt O15111).
T2 sequence (whole entry): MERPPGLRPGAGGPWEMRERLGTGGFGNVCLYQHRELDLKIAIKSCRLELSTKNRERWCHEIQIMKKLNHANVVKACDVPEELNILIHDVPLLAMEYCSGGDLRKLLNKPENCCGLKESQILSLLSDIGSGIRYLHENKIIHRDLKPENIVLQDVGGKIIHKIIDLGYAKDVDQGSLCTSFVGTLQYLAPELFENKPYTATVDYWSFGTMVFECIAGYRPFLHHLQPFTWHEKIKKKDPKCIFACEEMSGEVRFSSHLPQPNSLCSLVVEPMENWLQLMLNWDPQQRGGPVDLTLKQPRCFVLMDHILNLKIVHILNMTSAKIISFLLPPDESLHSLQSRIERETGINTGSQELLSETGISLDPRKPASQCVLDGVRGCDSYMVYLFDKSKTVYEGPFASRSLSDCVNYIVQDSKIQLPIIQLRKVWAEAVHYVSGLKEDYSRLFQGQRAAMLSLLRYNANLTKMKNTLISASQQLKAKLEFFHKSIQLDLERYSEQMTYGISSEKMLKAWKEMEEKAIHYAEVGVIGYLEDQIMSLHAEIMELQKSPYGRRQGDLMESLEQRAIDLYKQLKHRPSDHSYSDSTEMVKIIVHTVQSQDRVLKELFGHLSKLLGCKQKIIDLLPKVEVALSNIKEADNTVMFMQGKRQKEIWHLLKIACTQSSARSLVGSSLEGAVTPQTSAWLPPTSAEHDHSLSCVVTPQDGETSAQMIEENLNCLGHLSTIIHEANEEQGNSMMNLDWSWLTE
As to conditions: at 0.1 µM.

Assay [7] concerns the target T2, Inhibitor of nuclear factor kappa-B kinase subunit alpha (Homo sapiens). As to conditions: at 1 µM.
Assay [8] addresses T3, Inhibitor of nuclear factor kappa-B kinase subunit beta (Homo sapiens) (UniProt O14920).
T3 sequence (whole entry): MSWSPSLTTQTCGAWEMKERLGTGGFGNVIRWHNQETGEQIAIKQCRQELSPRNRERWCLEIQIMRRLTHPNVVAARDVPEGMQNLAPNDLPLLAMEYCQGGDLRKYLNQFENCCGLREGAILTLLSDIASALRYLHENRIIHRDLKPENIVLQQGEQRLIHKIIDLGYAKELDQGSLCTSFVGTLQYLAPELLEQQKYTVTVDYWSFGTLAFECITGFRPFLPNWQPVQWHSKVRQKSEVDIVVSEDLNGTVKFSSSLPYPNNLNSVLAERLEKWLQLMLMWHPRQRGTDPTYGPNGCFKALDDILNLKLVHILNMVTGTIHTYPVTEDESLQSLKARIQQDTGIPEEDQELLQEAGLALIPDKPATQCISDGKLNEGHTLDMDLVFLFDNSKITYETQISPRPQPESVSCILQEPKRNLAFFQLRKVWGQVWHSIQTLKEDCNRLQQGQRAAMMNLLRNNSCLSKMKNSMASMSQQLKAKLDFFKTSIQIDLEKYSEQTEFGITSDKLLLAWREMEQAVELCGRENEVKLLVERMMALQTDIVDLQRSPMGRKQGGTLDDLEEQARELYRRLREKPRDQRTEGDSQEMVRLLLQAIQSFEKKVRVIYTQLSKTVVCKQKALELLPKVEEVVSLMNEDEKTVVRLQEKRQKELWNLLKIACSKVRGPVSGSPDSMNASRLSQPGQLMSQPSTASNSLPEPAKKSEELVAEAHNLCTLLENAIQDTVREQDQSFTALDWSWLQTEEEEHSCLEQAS
The conditions noted are these: at 0.1 µM.

Assay [9] concerns the target T3, Inhibitor of nuclear factor kappa-B kinase subunit beta (Homo sapiens). The conditions noted are these: at 1 µM.
For assay [10], the target named is T4, Inhibitor of nuclear factor kappa-B kinase subunit epsilon (Homo sapiens) (UniProt Q14164).
T4 sequence (whole entry): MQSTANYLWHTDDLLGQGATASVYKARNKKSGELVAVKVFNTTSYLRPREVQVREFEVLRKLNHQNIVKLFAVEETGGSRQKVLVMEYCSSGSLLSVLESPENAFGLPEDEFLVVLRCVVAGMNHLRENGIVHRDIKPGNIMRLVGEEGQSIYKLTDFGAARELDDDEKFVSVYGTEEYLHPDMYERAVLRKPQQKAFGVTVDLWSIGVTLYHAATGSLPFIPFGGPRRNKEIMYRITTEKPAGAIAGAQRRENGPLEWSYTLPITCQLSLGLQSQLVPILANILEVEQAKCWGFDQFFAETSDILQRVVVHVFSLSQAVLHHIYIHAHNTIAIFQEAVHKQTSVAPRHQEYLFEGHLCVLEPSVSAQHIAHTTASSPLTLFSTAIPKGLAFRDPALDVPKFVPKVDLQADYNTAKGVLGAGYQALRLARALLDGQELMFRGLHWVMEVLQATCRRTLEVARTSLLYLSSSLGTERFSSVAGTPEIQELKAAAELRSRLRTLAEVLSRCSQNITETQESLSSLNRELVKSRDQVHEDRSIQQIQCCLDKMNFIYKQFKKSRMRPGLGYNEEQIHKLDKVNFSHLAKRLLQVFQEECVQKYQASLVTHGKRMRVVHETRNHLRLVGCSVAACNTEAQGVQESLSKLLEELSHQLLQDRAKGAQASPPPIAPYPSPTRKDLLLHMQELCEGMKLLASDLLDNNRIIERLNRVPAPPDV
The conditions noted are these: at 0.1 µM.

The target in assay [11] is T4, Inhibitor of nuclear factor kappa-B kinase subunit epsilon (Homo sapiens). The conditions noted are these: at 1 µM.
In assay [12] the target is T5, Serine/threonine-protein kinase Nek1 (Homo sapiens) (UniProt Q96PY6).
T5 sequence (whole entry): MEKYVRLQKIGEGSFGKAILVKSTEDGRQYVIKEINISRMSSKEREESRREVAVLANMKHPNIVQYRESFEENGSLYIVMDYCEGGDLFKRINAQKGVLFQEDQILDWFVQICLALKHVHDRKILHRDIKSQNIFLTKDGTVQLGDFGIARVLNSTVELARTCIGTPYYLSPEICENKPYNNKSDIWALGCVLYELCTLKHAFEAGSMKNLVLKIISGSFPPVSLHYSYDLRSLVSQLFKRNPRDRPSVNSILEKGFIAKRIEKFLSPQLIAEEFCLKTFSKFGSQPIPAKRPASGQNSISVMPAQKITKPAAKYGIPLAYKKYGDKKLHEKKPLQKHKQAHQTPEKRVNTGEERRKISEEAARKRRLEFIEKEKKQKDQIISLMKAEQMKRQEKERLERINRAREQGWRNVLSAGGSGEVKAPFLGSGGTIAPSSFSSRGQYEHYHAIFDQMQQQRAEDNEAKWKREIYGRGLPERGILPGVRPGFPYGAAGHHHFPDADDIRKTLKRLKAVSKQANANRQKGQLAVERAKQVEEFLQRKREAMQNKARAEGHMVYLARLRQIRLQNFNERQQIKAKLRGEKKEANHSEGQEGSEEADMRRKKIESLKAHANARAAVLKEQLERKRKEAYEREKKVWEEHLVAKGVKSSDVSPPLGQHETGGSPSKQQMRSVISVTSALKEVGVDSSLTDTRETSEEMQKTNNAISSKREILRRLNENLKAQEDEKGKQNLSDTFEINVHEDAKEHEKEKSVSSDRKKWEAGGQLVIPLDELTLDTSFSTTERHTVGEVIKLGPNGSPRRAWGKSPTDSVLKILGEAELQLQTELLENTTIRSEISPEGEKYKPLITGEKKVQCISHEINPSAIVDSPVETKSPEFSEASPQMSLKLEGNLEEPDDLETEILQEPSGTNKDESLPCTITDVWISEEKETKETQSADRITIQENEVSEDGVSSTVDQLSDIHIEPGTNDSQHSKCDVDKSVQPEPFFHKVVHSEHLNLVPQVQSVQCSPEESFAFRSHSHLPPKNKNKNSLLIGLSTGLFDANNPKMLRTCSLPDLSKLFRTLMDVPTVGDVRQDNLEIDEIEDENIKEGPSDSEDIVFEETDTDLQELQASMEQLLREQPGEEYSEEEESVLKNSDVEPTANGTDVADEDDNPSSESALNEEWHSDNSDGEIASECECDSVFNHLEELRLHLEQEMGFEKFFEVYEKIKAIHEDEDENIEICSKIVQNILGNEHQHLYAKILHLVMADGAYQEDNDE
The conditions noted are these: at 0.1 µM.

The target in assay [13] is T5, Serine/threonine-protein kinase Nek1 (Homo sapiens). As to conditions: at 1 µM.
For assay [14], the target named is T6, Serine/threonine-protein kinase Nek2 (Homo sapiens) (UniProt P51955).
T6 sequence (whole entry): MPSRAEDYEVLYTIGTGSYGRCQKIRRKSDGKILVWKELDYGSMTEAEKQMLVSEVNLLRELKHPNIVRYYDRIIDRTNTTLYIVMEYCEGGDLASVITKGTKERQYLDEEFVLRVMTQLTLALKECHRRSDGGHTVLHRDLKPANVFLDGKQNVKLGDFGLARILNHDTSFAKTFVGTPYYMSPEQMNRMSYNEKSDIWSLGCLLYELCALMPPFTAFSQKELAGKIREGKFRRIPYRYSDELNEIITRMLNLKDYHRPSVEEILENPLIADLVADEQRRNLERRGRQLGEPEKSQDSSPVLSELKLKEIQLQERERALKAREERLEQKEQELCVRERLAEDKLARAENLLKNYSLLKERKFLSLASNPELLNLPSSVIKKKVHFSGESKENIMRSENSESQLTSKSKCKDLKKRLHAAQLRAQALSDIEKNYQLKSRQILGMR
The conditions noted are these: at 0.1 µM.

The target in assay [15] is T6, Serine/threonine-protein kinase Nek2 (Homo sapiens). The conditions noted are these: at 1 µM.
In assay [16] the target is Serine/threonine-protein kinase Nek6 (Homo sapiens) (UniProt Q9HC98). As to conditions: at 0.1 µM.
Assay [17] shares this target. As to conditions: at 1 µM.
Assay [18] addresses Serine/threonine-protein kinase Nek7 (Homo sapiens) (UniProt Q8TDX7). The conditions noted are these: at 0.1 µM.
For assay [19] the target is unchanged. The conditions noted are these: at 1 µM.
Assay [20] concerns the target T7, Serine/threonine-protein kinase Nek9 (Homo sapiens) (UniProt Q8TD19).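 Also: reported value is the mean percent inhibition of NEK9.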
T7 sequence (whole entry): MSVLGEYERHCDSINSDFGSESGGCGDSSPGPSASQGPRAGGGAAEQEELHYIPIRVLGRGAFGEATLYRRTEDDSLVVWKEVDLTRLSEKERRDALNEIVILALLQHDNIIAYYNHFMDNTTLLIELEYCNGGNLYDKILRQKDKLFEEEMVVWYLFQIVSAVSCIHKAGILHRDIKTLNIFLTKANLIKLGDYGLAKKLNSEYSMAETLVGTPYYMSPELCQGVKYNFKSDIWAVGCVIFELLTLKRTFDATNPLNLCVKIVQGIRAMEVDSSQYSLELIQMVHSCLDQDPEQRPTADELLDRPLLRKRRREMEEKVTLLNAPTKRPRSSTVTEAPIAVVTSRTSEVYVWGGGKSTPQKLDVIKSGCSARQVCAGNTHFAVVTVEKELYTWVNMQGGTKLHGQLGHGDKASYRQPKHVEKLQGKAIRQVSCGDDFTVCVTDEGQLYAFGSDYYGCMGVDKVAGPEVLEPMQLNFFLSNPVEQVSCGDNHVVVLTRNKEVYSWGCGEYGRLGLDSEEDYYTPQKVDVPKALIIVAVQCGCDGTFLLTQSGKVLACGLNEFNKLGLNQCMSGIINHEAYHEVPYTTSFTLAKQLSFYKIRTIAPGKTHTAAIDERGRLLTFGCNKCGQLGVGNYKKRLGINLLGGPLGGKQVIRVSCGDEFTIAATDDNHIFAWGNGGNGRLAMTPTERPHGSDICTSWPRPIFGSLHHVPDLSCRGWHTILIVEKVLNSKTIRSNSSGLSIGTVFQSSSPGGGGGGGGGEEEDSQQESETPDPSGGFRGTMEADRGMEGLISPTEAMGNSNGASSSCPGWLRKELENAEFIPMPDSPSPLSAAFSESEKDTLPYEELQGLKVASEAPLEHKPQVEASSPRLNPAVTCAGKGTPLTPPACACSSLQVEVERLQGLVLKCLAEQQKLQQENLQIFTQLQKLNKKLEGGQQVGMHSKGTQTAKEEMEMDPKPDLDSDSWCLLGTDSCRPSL
As to conditions: at 0.1 µM.

Structures are written as SMILES.

Casein kinase II subunit alpha (Homo sapiens), sequence (P68400 whole entry, looked up): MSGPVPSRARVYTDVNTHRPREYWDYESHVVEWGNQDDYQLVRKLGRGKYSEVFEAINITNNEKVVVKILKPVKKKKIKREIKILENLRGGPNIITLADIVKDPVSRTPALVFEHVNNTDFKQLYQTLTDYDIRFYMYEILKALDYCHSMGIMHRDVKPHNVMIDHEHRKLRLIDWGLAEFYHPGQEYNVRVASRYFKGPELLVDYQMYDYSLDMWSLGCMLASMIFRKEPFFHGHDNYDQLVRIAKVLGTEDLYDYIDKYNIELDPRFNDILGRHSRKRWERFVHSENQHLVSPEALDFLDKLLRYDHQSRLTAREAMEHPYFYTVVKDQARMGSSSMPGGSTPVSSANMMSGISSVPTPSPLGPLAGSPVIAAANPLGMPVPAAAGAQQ
Serine/threonine-protein kinase Nek7 (Homo sapiens), sequence (Q8TDX7 whole entry, looked up): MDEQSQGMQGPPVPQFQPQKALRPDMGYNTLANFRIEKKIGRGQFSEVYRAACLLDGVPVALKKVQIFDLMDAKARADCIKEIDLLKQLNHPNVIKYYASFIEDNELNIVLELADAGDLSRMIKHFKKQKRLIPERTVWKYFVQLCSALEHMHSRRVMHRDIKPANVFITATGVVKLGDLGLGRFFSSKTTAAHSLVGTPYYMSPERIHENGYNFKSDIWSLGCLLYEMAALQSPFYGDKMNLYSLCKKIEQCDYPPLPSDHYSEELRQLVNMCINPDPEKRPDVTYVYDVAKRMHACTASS
Serine/threonine-protein kinase Nek6 (Homo sapiens), sequence (Q9HC98 whole entry): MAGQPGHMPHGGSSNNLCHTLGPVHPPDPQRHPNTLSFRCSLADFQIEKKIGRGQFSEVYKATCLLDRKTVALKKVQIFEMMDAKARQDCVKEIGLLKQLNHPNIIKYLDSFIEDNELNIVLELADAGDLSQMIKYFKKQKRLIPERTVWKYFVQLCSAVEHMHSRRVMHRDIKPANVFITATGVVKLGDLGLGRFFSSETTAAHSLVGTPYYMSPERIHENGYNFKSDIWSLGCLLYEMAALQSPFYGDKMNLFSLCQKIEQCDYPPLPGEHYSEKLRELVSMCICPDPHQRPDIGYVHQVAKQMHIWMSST
Sphingosine kinase 1 (Homo sapiens), sequence (Q9NYA1 whole entry): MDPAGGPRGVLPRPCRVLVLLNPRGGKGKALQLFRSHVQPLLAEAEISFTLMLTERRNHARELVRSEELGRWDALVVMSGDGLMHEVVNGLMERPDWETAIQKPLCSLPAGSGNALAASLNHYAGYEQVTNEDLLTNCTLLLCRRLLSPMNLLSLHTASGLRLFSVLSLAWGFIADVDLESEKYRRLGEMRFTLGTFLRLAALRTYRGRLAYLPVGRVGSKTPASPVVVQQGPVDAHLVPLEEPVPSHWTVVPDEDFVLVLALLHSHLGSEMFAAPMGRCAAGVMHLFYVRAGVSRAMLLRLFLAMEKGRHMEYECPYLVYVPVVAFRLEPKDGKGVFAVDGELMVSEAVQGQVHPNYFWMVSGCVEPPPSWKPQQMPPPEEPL

By inhibition is commonly meant the drop in the measured response relative to a control, in per cent. As to `FC(F)(F)c1cccc(-c2nn3ncccc3c2-c2ccnc(Nc3ccc4c(c3)OCCO4)n2)c1`, the inhibition was 1.14% in [1]; 0.13% in assay [2]; -0.65% in assay [3]; 0.21% in assay [4]; -1.98% in assay [5]; 3.23% in [6]. The inhibition is 0.65% in assay [7]; 2.71% in assay [8]; 0.36% in assay [9]; 2.48% in assay [10]; 2.87% in assay [11]; 1.52% in assay [12]. Further, the inhibition in assay [13] is 0.83%; in assay [14], 3.63%; in assay [15] it was 3.89%; in assay [16], 0.6%; in [17], -0.45%; in assay [18], 4.18%. Besides, the inhibition is 2.91% in assay [19] and 3.97% in [20].
